Assays:
Conditions in all cases: concentration: 1 μM, replicates: in singlicate; n = 1
MAP3K3 = test system: MAP3K3
MAP3K4 = test system: MAP3K4
MAP4K2 = test system: MAP4K2
MAP4K3 = test system: MAP4K3
MAP4K4 = test system: MAP4K4
MAP4K5 = test system: MAP4K5
MAPKAPK2 = test system: MAPKAPK2
MAPKAPK5 = test system: MAPKAPK5
MARK1 = test system: MARK1
MARK2 = test system: MARK2
MARK3 = test system: MARK3
MARK4 = test system: MARK4
MAST1 = test system: MAST1
MEK1 = test system: T1, MEK1
T1 construct: gene MAP2K1

MEK2 = test system: T2, MEK2
T2 construct: gene MAP2K2

MEK3 = test system: T3, MEK3
T3 construct: gene MAP2K3

MEK4 = test system: T4, MEK4
T4 construct: gene MAP2K4

MEK5 = test system: T5, MEK5
T5 construct: gene MAP2K5

MEK6 = test system: T6, MEK6
T6 construct: gene MAP2K6

MELK = test system: MELK
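Note: KINOMEscan kinase panel screen.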

Row | SMILES | %Inh (MAP3K3) [%] | %Inh (MAP3K4) [%] | %Inh (MAP4K2) [%] | %Inh (MAP4K3) [%] | %Inh (MAP4K4) [%] | %Inh (MAP4K5) [%] | %Inh (MAPKAPK2) [%] | %Inh (MAPKAPK5) [%] | %Inh (MARK1) [%] | %Inh (MARK2) [%] | %Inh (MARK3) [%] | %Inh (MARK4) [%] | %Inh (MAST1) [%] | %Inh (MEK1) [%] | %Inh (MEK2) [%] | %Inh (MEK3) [%] | %Inh (MEK4) [%] | %Inh (MEK5) [%] | %Inh (MEK6) [%] | %Inh (MELK) [%]
1 | FC(F)(F)c1ccc(-c2nn3ncccc3c2-c2ccnc(Nc3cccc(C(F)(F)F)c3)n2)cc1 [GW828205] | 21 | 8 | 0 | 0 | 4 | 0 | 0 | 0 | 3 | 0 | 13 | 0 | 12 | 4 | 28 | 0 | 0 | 4 | 0 | 0
2 | CN1CCC(n2cnc(-c3ccc(F)cc3)c2-c2ccnc(NC3CCNCC3)n2)CC1 [SB-229482] | 0 | 1 | 12 | 0 | 0 | 0 | 8 | 6 | 8 | 13 | 0 | 6 | 27 | 0 | 0 | 18 | 0 | 0 | 0 | 0
3 | Cl.Cl.c1ccc(-c2cc3ccncc3cc2OC2CCNCC2)cc1 [GSK1122999] | 0 | 18 | 0 | 0 | 10 | 0 | 25 | 0 | 0 | 0 | 0 | 5 | 0 | 0 | 5 | 0 | 23 | 16 | 0 | 17
4 | Cn1cc(-c2ccc3c(c2)CCN3C(=O)Cc2cccc(C(F)(F)F)c2)c2c(N)ncnc21 [GSK2606414] | 0 | 12 | 0 | 0 | 10 | 10 | 100 | 0 | 6 | 0 | 0 | 7 | 0 | 0 | 0 | 0 | 22 | 6 | 0 | 8
5 | O=C(Nc1n[nH]c2nc(-c3ccco3)c(Br)cc12)c1ccc(CN2CCCC2)cc1.O=C(O)[C@H](O)[C@@H](O)C(=O)O [SB-742352] | 0 | 4 | 34 | 0 | 4 | 24 | 0 | 0 | 0 | 1 | 0 | 2 | 6 | 0 | 0 | 0 | 0 | 83 | 0 | 3
6 | Fc1cccc(COc2ccc(Nc3ncnc4cc[nH]c34)cc2Cl)c1 | 0 | 4 | 0 | 0 | 21 | 7 | 4 | 26 | 0 | 36 | 9 | 0 | 65 | 12 | 21 | 18 | 20 | 47 | 0 | 6
7 | N#Cc1ccc(Oc2ccc(Nc3ncnc4cc[nH]c34)cc2Cl)cc1 | 27 | 9 | 0 | 24 | 37 | 27 | 0 | 21 | 3 | 0 | 0 | 0 | 38 | 22 | 39 | 37 | 0 | 44 | 19 | 25
8 | CCc1nc(-c2cccc(N(C)S(=O)(=O)c3ccccc3)c2)c(-c2ccnc(Nc3ccc(N4CCN(C(C)=O)CC4)nc3)n2)s1 [GSK1645895] | 0 | 18 | 0 | 0 | 0 | 17 | 0 | 0 | 0 | 4 | 0 | 0 | 0 | 0 | 3 | 3 | 0 | 99.9 | 24 | 0
9 | CSc1nn2c(=O)cc(N3CCOCC3)nc2n1Cc1cccc(Cl)c1Cl [GSK2347225] | 0 | 31 | 0 | 42 | 22 | 12 | 22 | 0 | 0 | 0 | 2 | 3 | 0 | 0 | 5 | 0 | 33 | 48 | 0 | 18
10 | COC(=O)c1cccc(NC(=O)NCCNc2ccnc(Nc3ccc(F)cc3)n2)c1 [GSK1379883] | 0 | 0 | 0 | 0 | 0 | 0 | 24 | 0 | 0 | 0 | 0 | 2 | 0 | 1 | 0 | 0 | 13 | 9 | 0 | 17

— article PMC5540273 (PLoS ONE, 2017)
